The values that follow come from PubChem BioAssay (EPA / NIEHS).

In assay [1] the target is Bile acid receptor (Homo sapiens) (UniProt Q96RI1). Put plainly: ATG_IR1_CIS: Attagene CIS-FACTORIAL HepG2 Assay for human Nuclear Receptor Subfamily 1 Group H Member 4 (NR1H4), IR1 submotif (AID 2282946). Conditions: IR1 reporter transcription, actives raise or lower the signal. In a few lines: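 HepG2 cells transiently transfected with multiplexed cis-element reporter units read endogenous transcription factor activity. After 24 h compound exposure, reporter mRNA was quantified by RT-PCR, fluorescent labelling, HpaI digestion and capillary electrophoresis; bidirectional fitting versus DMSO baseline.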

Assay [2] is described as follows: ATG_GRE_CIS: Attagene CIS-FACTORIAL HepG2 Assay for human Glucocorticoid Response Elements (GRE) (AID 2282947). The note with it: HepG2 GRE cis-reporter, Attagene multiplex mRNA; actives raise or lower the signal. Put shortly:
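Reporter transcripts read by RT-PCR with capillary electrophoresis fluorescence after a 24 h chemical exposure of HepG2 cells transiently transfected with multiple cis-element reporter units. Gain or loss fitted against DMSO.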

Assay [3] is described as follows: ATG_ISRE_CIS: Attagene CIS-FACTORIAL HepG2 Assay for human Interferon Regulatory Factor 1 (IRF1) binding to an Interferon-Stimulated Response Element (ISRE) (AID 2282948). The note with it: HepG2 ISRE cis-reporter (Attagene), mRNA transcription readout; actives raise or lower the signal. Put shortly:
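Read-out: fluorescent RT-PCR products resolved by capillary electrophoresis, reporting endogenous transcription factor activity via ISRE-driven reporter mRNA in transfected HepG2 cells dosed for 24 h; gain or loss fitted relative to DMSO.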

Assay [4] is described as follows: ATG_M_32_CIS: Attagene CIS-FACTORIAL HepG2 Assay for M32 Transcription Factor (Internal Marker) (AID 2282949).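 Further: background control marker of the multiplexed CIS panel rather than a real target.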 The note with it: HepG2 Attagene cis-factorial M32 reporter, mRNA; actives raise or lower the signal. Put shortly:
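HepG2 human liver cells transiently transfected with cis-promoter-driven multiple reporter transcription units, dosed 24 h. Reporter mRNA quantified by RT-PCR, FAM-labelled primer extension, HpaI digest and capillary electrophoresis; bidirectional fit versus DMSO baseline.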

Assay [5] is described as follows: ATG_M_06_CIS: Attagene CIS-FACTORIAL HepG2 Assay for M06 Transcription Factor (Internal Marker) (AID 2282950). The note with it: HepG2 Attagene CIS-FACTORIAL M06 internal marker reporter; actives raise or lower the signal. In a few lines: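 Fluorescence-labelled RT-PCR products from cis-promoter reporter units, cut with HpaI and resolved by capillary electrophoresis, give the signal. Cells are human HepG2, dosed for 24 h. Serves as background control, fitted relative to DMSO.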

Assay [6] addresses Hypoxia-inducible factor 1-alpha (Homo sapiens) (UniProt Q16665). Put plainly: ATG_HIF1a_CIS: Attagene CIS-FACTORIAL HepG2 Assay for human Hypoxia Inducible Factor 1 (HIF1A) (AID 2282951). Conditions: HepG2 Attagene cis-factorial HIF1a reporter transcription; actives raise or lower the signal. In a few lines:
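HepG2 cells transiently transfected with multiplexed cis-promoter reporter units; reporter mRNA read 24 h after dosing by RT-PCR, 6-FAM primer-extension labelling, HpaI digestion and capillary electrophoresis. Bidirectional fit versus DMSO baseline.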

The target in assay [7] is Heat shock factor protein 1 (Homo sapiens) (UniProt Q00613). Put plainly: ATG_HSE_CIS: Attagene CIS-FACTORIAL HepG2 Assay for human Heat Shock Transcription Factor 1 (HSE) (AID 2282953). The note with it: HepG2 HSE cis-reporter, Attagene RNA transcription; actives raise or lower the signal. Put shortly:
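After a 24 h incubation with test chemical, transfected HepG2 cells were harvested for RNA; reporter transcripts were measured by RT-PCR and capillary electrophoresis. Values reflect gain or loss of signal relative to DMSO.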

The nature of assay [8]: ATG_MRE_CIS: Attagene CIS-FACTORIAL HepG2 Assay for human Metal Responsive Element (MRE) (AID 2282954). Conditions: HepG2 MRE cis-reporter transcription, Attagene multiplex; actives raise or lower the signal. Put shortly:
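Endogenous MRE-dependent transcription read as reporter mRNA in transiently transfected human HepG2 cells at 24 h. RNA reverse-transcribed, PCR-amplified, labelled and resolved by capillary electrophoresis; gain or loss relative to DMSO.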

For assay [9], the target named is Paired box protein Pax-6 (Homo sapiens) (UniProt P26367). The assay can be described thus: ATG_Pax6_CIS: Attagene CIS-FACTORIAL HepG2 Assay for human Paired Box 6 (PAX6) (AID 2282956). Conditions: HepG2 CIS-FACTORIAL PAX6 reporter transcription, RNA readout; actives raise or lower the signal. Put shortly:
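Readout: reporter transcript fluorescence after RT-PCR and capillary electrophoresis. Cells: HepG2, transiently transfected with cis-regulated MRTUs. Exposure 24 h. Gain or loss of signal fitted bidirectionally relative to DMSO.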

A short description of assay [10]: ATG_PXRE_CIS: Attagene CIS-FACTORIAL HepG2 Assay for human Pregnane X Receptor Element (PXRE) (AID 2282957). The note with it: HepG2 Attagene CIS-FACTORIAL PXRE reporter, mRNA; actives raise or lower the signal. In a few lines: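 Read-out: fluorescence of reporter-specific RT-PCR products resolved by capillary electrophoresis, fitted bidirectionally relative to DMSO. Human HepG2 liver cells carried transfected cis-promoter reporter units and were exposed to chemicals for 24 h.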

A short description of assay [11]: ATG_PPRE_CIS: Attagene CIS-FACTORIAL HepG2 Assay for human Peroxisome Proliferator-activated Response Element (PPRE) (AID 2282958). The note with it: HepG2 PPRE cis-element reporter, Attagene transcription factor profiling; actives raise or lower the signal. In a few lines: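 HepG2 cells transiently transfected with multiplexed cis-element reporter units measure endogenous transcription factor activity. After 24 h compound exposure, reporter mRNA is quantified by RT-PCR, 6-FAM labeling, HpaI digestion and capillary electrophoresis; bidirectional fits are made against DMSO baseline.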

Assay [12] is described as follows: ATG_RORE_CIS: Attagene CIS-FACTORIAL HepG2 Assay for human RAR-related Orphan Receptor Element (RORE) (AID 2282959). Conditions: HepG2 Attagene cis-factorial RORE reporter, mRNA; actives raise or lower the signal. Put shortly:
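HepG2 cells transiently transfected with multiple cis-element reporter transcription units, exposed to chemical for 24 h. Reporter mRNA quantified by RT-PCR, 6-FAM primer-extension labeling, HpaI digestion and capillary electrophoresis; bidirectional fit versus DMSO baseline.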

Assay [13] in a line: ATG_Sox_CIS: Attagene CIS-FACTORIAL HepG2 Assay for human SRY-box transcription factor (SOX) (AID 2282960). The note with it: HepG2 Attagene cis-factorial SOX reporter, mRNA; actives raise or lower the signal. Put shortly: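 HepG2 cells transiently transfected with cis-element-driven multiple reporter transcription units, dosed 24 h; reporter mRNA measured by RT-PCR, FAM labelling, HpaI digestion and capillary electrophoresis. Bidirectional fit versus DMSO baseline.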

In assay [14] the target is Transcription factor Sp1 (Homo sapiens) (UniProt P08047). Put plainly: ATG_Sp1_CIS: Attagene CIS-FACTORIAL HepG2 Assay for human Specificity Protein 1 (Sp1) (AID 2282961). The note with it: HepG2 Sp1 cis-reporter transcription, actives raise or lower the signal. Put shortly:
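HepG2 cells transiently transfected with multiple reporter transcription units driven by cis-regulatory elements; Sp1-responsive reporter mRNA measured 24 h after dosing by RT-PCR and capillary electrophoresis fluorescence, fitted bidirectionally against DMSO baseline.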

A short description of assay [15]: ATG_SREBP_CIS: Attagene CIS-FACTORIAL HepG2 Assay for human Sterol Regulatory Element Binding (SREBP) (AID 2282962). The note with it: HepG2 Attagene cis-factorial SREBP reporter, mRNA; actives raise or lower the signal. In a few lines: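 Readout: fluorescent reporter-transcript peaks resolved by capillary electrophoresis after RT-PCR. Cells were human HepG2 carrying transfected cis-promoter reporter constructs, dosed for 24 h. Gain or loss of signal was fitted against DMSO controls.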

Assay [16] deals with Signal transducer and activator of transcription 3 (Homo sapiens) (UniProt P40763). Put plainly: ATG_STAT3_CIS: Attagene CIS-FACTORIAL HepG2 Assay for human Signal Transducer and Activator of Transcription 3 (STAT3) (AID 2282963). The note with it: HepG2, Attagene cis-factorial STAT3 reporter transcription; actives raise or lower the signal. In a few lines:
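Readout is reporter transcript quantified by RT-PCR and capillary electrophoresis, with 6-FAM primer extension and HpaI digestion. Total RNA is taken 24 h after dosing transiently transfected HepG2 carrying cis-regulated reporter units. Bidirectional fit against DMSO.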

Assay [17] in a line: ATG_TA_CIS: Attagene CIS-FACTORIAL HepG2 Assay for human TA Basal Promoter (AID 2282964). The note with it: HepG2 Attagene CIS-factorial TA basal promoter reporter; actives raise or lower the signal. In a few lines: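 Multiplexed mRNA reporter assay, HepG2, 24 h. Reporter cDNA amplified, 6-FAM primer-extended, HpaI-cut, CE-sized; DMSO = negative control and baseline.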
The nature of assay [18]: ATG_TCF_b_cat_CIS: Attagene CIS-FACTORIAL HepG2 Assay for human T-Cell-Factor with beta-catenin (TCF/b-cat) (AID 2282965). The note with it: HepG2 TCF/beta-catenin cis-reporter transcription, actives raise or lower the signal. In a few lines: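 Endogenous TCF/LEF activity read as reporter transcript level via RT-PCR and capillary electrophoresis fluorescence in transfected HepG2, 24 h exposure; gain or loss of signal fitted against DMSO controls.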

Assay [19] addresses Hepatocyte nuclear factor 6 (Homo sapiens) (UniProt Q9UBC0). Put plainly: ATG_HNF6_CIS: Attagene CIS-FACTORIAL HepG2 Assay for human Hepatocyte Nuclear Factor 6 (HNF6) (AID 2282952). The note with it: HepG2 Attagene cis-factorial HNF6 reporter transcription; actives raise or lower the signal. Put shortly:
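Readout: fluorescent reporter-transcript fragments resolved by capillary electrophoresis after RT-PCR, reflecting endogenous factor activity in transfected HepG2. Exposure 24 h. Gain or loss of signal fitted bidirectionally against DMSO.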

The nature of assay [20]: ATG_PBREM_CIS: Attagene CIS-FACTORIAL HepG2 Assay for human Phenobarbital-responsive Enhancer Module (PBREM) (AID 2282955). The note with it: HepG2 PBREM cis-reporter, Attagene multiplexed transcription; actives raise or lower the signal. Put shortly: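 HepG2 cells transiently transfected with multiple cis-regulated reporter transcription units; endogenous factor activity at the PBREM element measured as reporter mRNA 24 h after dosing, via RT-PCR and capillary electrophoresis of fluorescent fragments; bidirectional fitting versus DMSO.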

The source made the active and inactive calls. How the source made its calls: active means hit-call score of the fitted dose curve at least 0.9, where 1 is the maximum; inactive means score below 0.9.

Chain of Paired box protein Pax-6 (Homo sapiens) (P26367 whole entry, looked up): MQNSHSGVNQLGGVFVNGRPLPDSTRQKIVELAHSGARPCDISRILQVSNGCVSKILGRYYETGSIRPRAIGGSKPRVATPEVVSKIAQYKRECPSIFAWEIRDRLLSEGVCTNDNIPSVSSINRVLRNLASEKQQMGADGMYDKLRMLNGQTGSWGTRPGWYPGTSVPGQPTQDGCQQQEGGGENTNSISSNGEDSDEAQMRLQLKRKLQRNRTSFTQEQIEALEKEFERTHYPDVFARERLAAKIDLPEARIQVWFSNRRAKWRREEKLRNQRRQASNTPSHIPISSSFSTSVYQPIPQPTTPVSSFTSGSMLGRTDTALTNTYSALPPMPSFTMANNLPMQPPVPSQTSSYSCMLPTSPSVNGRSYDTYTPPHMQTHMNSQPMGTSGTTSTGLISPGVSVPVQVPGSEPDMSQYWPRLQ
Chain of Heat shock factor protein 1 (Homo sapiens) (Q00613 whole entry, looked up): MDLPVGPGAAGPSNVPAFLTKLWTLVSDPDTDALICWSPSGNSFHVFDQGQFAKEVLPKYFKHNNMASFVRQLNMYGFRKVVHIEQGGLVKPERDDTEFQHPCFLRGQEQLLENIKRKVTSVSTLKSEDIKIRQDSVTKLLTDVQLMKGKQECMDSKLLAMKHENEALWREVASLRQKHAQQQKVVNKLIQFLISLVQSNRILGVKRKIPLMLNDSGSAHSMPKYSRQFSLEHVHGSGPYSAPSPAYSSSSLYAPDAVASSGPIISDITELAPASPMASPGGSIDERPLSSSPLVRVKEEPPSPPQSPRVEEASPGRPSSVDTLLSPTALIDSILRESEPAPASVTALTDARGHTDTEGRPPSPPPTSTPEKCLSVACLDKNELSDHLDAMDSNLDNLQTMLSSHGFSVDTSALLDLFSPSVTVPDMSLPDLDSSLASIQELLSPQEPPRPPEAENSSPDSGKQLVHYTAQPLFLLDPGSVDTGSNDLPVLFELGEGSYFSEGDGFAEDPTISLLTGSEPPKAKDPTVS
Chain of Transcription factor Sp1 (Homo sapiens) (P08047 whole entry, looked up): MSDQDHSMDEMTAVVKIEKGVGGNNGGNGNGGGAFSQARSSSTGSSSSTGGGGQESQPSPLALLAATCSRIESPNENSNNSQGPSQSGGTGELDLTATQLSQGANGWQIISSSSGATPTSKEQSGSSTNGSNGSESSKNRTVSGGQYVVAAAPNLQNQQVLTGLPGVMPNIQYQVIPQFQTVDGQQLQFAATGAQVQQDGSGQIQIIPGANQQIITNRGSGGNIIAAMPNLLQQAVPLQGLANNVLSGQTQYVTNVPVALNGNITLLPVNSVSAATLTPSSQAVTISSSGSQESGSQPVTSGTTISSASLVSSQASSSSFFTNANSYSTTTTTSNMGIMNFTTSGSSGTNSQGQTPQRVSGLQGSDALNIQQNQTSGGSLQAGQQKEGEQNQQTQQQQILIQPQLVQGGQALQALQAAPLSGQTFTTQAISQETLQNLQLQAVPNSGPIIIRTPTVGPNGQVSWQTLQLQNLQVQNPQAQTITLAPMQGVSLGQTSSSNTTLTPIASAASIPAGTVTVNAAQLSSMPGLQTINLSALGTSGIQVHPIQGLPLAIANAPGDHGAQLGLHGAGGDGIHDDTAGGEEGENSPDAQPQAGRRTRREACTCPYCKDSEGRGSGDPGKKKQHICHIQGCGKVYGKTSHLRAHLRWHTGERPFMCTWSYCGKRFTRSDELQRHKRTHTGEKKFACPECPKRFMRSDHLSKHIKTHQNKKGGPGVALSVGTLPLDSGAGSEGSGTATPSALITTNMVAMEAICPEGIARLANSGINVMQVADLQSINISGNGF
Chain of Hepatocyte nuclear factor 6 (Homo sapiens) (Q9UBC0 whole entry, looked up, the tested form may be a part): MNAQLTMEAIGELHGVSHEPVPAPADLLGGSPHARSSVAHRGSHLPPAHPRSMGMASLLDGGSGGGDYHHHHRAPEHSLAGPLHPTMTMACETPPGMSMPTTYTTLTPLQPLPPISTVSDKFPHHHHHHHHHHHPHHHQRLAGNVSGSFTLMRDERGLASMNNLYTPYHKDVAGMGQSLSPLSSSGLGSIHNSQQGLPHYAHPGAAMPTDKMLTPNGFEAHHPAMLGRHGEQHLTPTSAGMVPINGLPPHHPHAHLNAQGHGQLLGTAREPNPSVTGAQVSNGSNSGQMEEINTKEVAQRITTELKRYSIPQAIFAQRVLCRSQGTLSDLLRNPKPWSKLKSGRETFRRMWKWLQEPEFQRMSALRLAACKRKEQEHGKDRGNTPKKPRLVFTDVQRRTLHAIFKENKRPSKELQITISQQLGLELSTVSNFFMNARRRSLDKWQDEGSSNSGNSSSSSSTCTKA
Chain of Bile acid receptor (Homo sapiens) (Q96RI1 whole entry, looked up): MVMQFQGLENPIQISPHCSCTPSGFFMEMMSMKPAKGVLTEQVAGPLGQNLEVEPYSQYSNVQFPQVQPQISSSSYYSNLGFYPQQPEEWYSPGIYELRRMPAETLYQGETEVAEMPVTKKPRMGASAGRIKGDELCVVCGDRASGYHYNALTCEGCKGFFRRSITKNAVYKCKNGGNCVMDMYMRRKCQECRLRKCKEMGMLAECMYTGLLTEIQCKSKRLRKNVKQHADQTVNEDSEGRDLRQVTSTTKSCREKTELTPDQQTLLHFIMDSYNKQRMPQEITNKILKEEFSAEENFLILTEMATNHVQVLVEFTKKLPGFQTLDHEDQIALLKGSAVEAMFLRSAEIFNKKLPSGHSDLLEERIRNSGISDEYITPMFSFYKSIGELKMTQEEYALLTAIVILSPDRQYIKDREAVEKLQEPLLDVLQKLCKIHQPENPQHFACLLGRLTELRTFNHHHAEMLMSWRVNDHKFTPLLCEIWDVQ
Chain of Hypoxia-inducible factor 1-alpha (Homo sapiens) (Q16665 whole entry, looked up): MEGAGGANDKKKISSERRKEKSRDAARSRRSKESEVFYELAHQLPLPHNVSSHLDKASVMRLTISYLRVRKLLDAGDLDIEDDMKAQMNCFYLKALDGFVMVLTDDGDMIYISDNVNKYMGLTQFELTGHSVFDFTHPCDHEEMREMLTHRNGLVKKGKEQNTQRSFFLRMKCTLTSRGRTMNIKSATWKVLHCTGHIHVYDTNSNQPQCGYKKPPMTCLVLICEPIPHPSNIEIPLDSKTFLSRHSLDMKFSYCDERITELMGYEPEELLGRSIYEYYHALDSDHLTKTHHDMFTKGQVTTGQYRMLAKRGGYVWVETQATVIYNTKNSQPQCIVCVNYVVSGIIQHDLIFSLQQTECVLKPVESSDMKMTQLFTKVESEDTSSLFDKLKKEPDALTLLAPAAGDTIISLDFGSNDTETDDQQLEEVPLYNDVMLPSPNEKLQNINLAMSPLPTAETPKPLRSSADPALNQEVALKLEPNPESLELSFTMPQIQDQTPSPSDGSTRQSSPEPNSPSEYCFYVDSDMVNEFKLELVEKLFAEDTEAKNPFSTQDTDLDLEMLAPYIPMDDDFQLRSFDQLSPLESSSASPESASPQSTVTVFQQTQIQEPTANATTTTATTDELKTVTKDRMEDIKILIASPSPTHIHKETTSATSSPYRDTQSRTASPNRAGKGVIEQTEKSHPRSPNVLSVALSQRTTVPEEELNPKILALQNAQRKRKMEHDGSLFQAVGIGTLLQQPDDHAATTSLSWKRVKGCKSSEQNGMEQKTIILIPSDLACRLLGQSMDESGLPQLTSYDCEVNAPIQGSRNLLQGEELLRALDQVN
Chain of Signal transducer and activator of transcription 3 (Homo sapiens) (P40763 whole entry, looked up): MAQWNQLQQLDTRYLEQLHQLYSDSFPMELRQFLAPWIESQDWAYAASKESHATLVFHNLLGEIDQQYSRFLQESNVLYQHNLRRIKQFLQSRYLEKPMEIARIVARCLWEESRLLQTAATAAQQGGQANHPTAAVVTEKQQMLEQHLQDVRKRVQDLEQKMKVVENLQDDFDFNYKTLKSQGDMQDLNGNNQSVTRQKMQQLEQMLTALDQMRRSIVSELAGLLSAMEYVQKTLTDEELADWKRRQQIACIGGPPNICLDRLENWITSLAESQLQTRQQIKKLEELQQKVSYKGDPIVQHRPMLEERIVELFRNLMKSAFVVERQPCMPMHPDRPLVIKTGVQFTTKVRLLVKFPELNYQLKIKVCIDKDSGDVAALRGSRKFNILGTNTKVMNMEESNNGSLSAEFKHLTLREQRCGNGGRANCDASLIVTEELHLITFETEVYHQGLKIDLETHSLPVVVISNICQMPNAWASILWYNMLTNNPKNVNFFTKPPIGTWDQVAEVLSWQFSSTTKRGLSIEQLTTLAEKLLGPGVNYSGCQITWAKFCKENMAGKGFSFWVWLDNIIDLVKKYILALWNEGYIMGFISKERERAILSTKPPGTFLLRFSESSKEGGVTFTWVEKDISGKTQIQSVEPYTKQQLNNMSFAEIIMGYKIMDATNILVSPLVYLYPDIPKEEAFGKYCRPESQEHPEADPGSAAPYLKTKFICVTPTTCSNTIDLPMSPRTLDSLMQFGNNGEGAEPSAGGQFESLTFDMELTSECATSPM

In general, AC50 refers to the concentration giving half of the maximal activity seen. With `c1ccc(CCCc2ccncc2)cc1`, the call in assay [1], in [2], in assay [3], in assay [4], in assay [5] and in assay [6] was inactive. Further, the outcome in [8], in assay [9], in assay [11], in assay [12], in assay [13] and in [14] was inactive. Besides, the result in [15], in [16], in assay [17] and in [18] was inactive. For the same compound, the results for the AC50 in [7] and in assay [10] were 144 µM (active) and 27 µM (active), respectively.

With `CC(=O)[C@H]1[C@H](C#N)C[C@H]2[C@@H]3CC=C4C[C@@H](O)CC[C@]4(C)[C@H]3CC[C@@]21C`, the outcome in assay [1], in assay [2], in assay [3], in assay [4], in [5] and in assay [19] was inactive. Also, the compound was called inactive in assay [7], in assay [8], in assay [9], in assay [10], in [11] and in assay [12]. The compound was classed as inactive in assay [13], in assay [15], in [17] and in [18].

For the compound `CCOC(=O)[C@H](C)O`, the compound was classed as inactive in assay [1], in [2], in assay [3], in [4], in assay [5] and in assay [19]. The compound was classed as inactive in assay [7], in assay [8], in [20], in assay [9], in assay [12] and in assay [13]. In addition, the compound was classed as inactive in assay [14], in assay [15] and in assay [18]. Besides, the AC50 in assay [10] was 27.2 µM (active).

As for `CCCCCCCCCCCCCCCC(=O)OCC`, the compound was called inactive in [1], in assay [2], in assay [3], in assay [4], in [6] and in [19]. Further, the outcome in [7], in assay [8], in assay [9], in assay [11], in [12] and in [14] was inactive. Moreover, the compound was classed as inactive in assay [15], in [16] and in assay [17]. The half-maximal activity concentration (AC50) in [10] is 31.1 µM (active).
